Screening data from PubChem.
hDAT+cocaine = changed hDAT dopamine uptake under cocaine IC80, either direction, primary screen, cocaine antagonist project, cell-based, LLC-PK1 hDAT, [14C]-dopamine uptake, MLSMR. LLC-PK1 hDAT cells, [14C]-dopamine uptake with cocaine IC80; actives deviate in either direction. Sodium-dependent dopamine transporter (Homo sapiens), Q01959. 1.3% of 110,000 active. AID 449768, 2010. B-score at 10 µM;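 active means Z score or B-score, a plate-position-corrected score, falls beyond the plate's 99.7% confidence bounds, in either direction; inactive means both scores lie inside the 99.7% bounds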;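 further: scored against the spread of the other compound wells on the same plate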
PLK1 PBD inh = Plk1 polo box domain binding inhibitors, primary screen, biochemical, fluorescence polarization | Serine/threonine-protein kinase PLK1 (Homo sapiens), P53350 | Plk1 PBD phosphopeptide binding | inhibition, %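 (tested at about 20 µM)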 | 0.13% of 97,000 active | AID 693, 2007; in the data active means inhibition above about 34%, passing the limit was not always enough
PLK1 kinase inh = human PLK1 kinase inhibitors, primary screen, biochemical, TR-FRET | Serine/threonine-protein kinase PLK1 (Homo sapiens), P53350 | recombinant PLK1 kinase, TR-FRET peptide phosphorylation | inhibition, % at 10 µM | 0.53% of 97,000 active;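 active means inhibition of 50% or more in the single-concentration screen; inactive means inhibition below 50%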;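 further: 0% = DMSO max control and 100% = H-89 dihydrochloride min control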
Cav3 T inh = Cav3.2 calcium influx blockers – cell-based, Fluo-4 calcium fluorescence, FDSS, MLSMR library, primary screen | Voltage-dependent T-type calcium channel subunit alpha-1H (Homo sapiens), O95180 | 4% of 100,000 active | B-score at 10 µM | Cav3.2-expressing cells; active compounds read low;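 active means single-dose well whose peak fluorescence ratio is a statistical outlier from its plate by either plate-standardised score or position-corrected B-score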
Target sequence (O95180 whole entry, looked up): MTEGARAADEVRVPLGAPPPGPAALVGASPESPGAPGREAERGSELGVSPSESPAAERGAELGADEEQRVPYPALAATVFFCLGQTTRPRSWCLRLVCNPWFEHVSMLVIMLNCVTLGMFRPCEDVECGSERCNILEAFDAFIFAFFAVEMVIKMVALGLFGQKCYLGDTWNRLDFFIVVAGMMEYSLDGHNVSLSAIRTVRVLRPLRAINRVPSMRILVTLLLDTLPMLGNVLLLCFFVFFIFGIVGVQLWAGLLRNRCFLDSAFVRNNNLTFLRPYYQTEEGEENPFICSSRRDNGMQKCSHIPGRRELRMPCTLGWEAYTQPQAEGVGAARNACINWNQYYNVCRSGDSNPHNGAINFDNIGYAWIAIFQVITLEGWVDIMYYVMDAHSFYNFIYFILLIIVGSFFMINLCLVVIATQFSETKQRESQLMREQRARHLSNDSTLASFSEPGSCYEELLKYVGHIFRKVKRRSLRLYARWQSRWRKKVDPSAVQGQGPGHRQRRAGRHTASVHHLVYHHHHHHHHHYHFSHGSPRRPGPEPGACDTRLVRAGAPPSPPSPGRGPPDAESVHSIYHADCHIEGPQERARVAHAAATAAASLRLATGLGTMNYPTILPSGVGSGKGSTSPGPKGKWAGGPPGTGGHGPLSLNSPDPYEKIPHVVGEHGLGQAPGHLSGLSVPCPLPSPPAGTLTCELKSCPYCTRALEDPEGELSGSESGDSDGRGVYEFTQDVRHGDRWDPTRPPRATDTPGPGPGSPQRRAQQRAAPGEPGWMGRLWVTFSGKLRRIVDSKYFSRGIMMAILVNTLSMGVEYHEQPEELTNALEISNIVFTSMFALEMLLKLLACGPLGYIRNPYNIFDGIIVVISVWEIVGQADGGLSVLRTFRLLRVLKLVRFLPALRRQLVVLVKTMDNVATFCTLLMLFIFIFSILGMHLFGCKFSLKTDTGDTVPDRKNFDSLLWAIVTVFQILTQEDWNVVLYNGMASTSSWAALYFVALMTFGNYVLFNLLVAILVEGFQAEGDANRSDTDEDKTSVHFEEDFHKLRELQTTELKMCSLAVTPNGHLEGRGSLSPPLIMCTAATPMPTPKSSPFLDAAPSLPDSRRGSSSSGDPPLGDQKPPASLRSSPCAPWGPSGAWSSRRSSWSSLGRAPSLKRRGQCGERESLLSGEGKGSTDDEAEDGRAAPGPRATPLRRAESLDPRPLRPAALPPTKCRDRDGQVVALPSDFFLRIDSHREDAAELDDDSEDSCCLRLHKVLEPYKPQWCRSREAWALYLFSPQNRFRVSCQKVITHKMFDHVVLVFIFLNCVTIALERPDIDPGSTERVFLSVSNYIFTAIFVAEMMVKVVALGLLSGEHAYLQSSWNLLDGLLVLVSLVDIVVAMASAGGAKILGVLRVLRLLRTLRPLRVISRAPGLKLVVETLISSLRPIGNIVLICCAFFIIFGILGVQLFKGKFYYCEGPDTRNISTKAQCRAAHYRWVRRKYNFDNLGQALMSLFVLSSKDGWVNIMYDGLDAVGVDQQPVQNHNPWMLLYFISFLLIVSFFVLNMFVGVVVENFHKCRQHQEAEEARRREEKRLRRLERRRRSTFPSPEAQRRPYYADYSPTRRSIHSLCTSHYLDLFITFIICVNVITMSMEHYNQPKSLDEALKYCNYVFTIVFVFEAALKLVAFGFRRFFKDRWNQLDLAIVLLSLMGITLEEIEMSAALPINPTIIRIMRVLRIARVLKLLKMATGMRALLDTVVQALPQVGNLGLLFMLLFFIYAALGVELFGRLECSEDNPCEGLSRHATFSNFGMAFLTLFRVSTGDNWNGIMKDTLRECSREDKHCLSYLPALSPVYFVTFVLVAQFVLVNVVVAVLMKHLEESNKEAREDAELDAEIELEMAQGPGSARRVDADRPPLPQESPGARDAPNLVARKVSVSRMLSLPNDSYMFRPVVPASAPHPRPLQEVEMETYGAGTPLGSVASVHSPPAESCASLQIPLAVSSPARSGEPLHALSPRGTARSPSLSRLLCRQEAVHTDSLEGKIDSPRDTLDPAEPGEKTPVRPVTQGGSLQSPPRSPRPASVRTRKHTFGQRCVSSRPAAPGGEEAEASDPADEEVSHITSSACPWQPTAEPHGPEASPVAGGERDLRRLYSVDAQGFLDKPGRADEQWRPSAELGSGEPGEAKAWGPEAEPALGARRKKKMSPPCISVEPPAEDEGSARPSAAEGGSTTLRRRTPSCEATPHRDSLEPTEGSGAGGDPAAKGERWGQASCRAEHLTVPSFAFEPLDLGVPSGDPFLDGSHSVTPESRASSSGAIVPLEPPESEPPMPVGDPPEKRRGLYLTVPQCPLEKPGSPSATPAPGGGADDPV
sdo1 growth = growth rescue of sdo1-depleted yeast, primary screen, S. cerevisiae, bone marrow failure model. S. cerevisiae sdo1-depleted JHY4D growth rescue, OD600 30 h; active compounds read high; pdr5 snq2 efflux-pump mutant strain. z-score at 10 µM. 0.21% of 140,000 active;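 active means z-score above 3 at both the 24 hr and the 30 hr optical density reads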;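 further: z-score against mean and SD of all compound wells on the same plate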
PTK2B oligo ant = antagonists of Pyk2 self-association, primary screen, Q293 cells, FERM NanoBiT luminescence, HTS | Protein-tyrosine kinase 2-beta (Homo sapiens), Q14289 | active compounds read low | z-score (the deposit names both 25 µM and 10 µM) | 0.83% of 99,000 active | AID 1347419, 2020;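 active means Z-score of -3 or lower, scaled per plate to the spread of control and sample wells; inactive means z-score above -3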;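 further: negative z-score means lost luminescence so less FERM oligomerization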
The depositor's hits bear a star; / = not tested or not shown. Only some compounds are listed: those with a hit (about 4.7% of all), similar ones and a draw of the others.

SMILES	hDAT+cocaine	PLK1 PBD inh	PLK1 kinase inh	Cav3 T inh	sdo1 growth	PTK2B oligo ant
CCc1ccc(NC(=O)COC(=O)CCc2nc3cc(S(=O)(=O)N(CC)CC)ccc3n2C)cc1	/	/	/	/	0.5	/
CCCOc1ccc(CN(CCC#N)C(=S)NC(=O)c2ccccc2)cc1	/	/	/	/	-0.77	/
CCOC(=O)c1cccc(NC(=O)CN(c2ccc(C)cc2)S(=O)(=O)c2c(C)n[nH]c2C)c1	1.3	10	-2	-1.2	0.33	-3*
COc1ccc(Br)cc1-c1noc(-c2ccccc2)n1	0.13	0	-8	0.5	-1.9	-1.2
O=C(Nc1ccon1)C(Sc1ccccc1)c1ccccc1 (stereo not given)	-0.88	-13	-4	-4.2*	-0.25	-1.1
O=C(Cc1c[nH]c2ccccc12)Nc1nc2ccccc2[nH]1	-0.56	23	0	-6.3*	0.64	0.27
CCOC(=O)N1CCN(C(=O)CSCc2ccccc2Cl)CC1	/	/	/	/	0.78	/
Cn1c(N)c(C(=O)NCc2ccccc2)sc1=S	-0.76	/	/	0.015	0.59	0.46
CCC(C)Sc1nc2ccccc2n1CC(=O)O (stereo not given)	0.091	-7	0	0.31	0.1	0.96
O=C(C(Sc1ccccc1)c1ccc(Br)cc1)N1CCOCC1 (stereo not given)	/	/	/	/	0.2	/
COc1cc2nc(SCC(=O)NCc3ccco3)n(Cc3ccc(Cl)cc3)c(=O)c2cc1OC	3.8*	-19	-14	-0.99	-0.71	0.67
COc1cc(OC)cc(C(=O)N2CCN=C2SCc2cccnc2)c1	1.6*	-32	-14	0.008	2	/
CCCCNC(C(=O)Nc1ccc(Cl)c([N+](=O)[O-])c1)c1ccccc1 (stereo not given)	/	/	/	/	-0.22	/
C[N+]1(C)CCCC(OC(=O)C(O)(c2ccccc2)c2ccccc2)C1 (stereo not given)	-1.6	/	/	-4.5*	/	/
CCOC(=O)c1c(N)sc(C(O)(C(F)(F)F)C(F)(F)F)c1-c1ccc(Cl)cc1	-0.071	-27	3	-0.57	-2.8	-1.6
COc1ccc(C(=O)CSc2nnc(CNc3nc(-c4ccccc4)cs3)n2C)cc1	-0.38	-23	12	-5.7*	-1.4	0.33
O=C(CN1C(=O)NC2(CCCCCCC2)C1=O)N1CCc2ccccc2C1	0.15	-22	-9	0.96	-0.14	0.39
CCOC(=O)c1c(C)nc2sccn12	-0.051	/	/	0.4	0.02	1.7
CCCn1nc2cc(C(=O)NCc3ccc(C)cc3)ccc2c1OCC	0.83	14	-6	-0.057	-0.12	/
Cc1ccc(S(=O)(=O)N2CCN(CC(=O)N(CC(C)C)c3c(N)n(CC(C)C)c(=O)[nH]c3=O)CC2)c(C)c1	/	/	/	/	0.19	/
COc1cc(C(=O)Nc2ccc(-n3cnnn3)c(C)c2)cc(OC)c1OC	-0.071	10	-9	-4.4*	0.44	-0.01
Cc1nn(Cc2ccccc2)c(Cl)c1C(=O)OCc1nnc(-c2ccccc2)o1	0.54	-45	-8	-5*	-1.5	0.68
O=C(NCc1nc2ccccc2[nH]1)C1=C[C@H](C2CCCCC2)C[C@H](OCCCCO)O1	1.9*	/	/	-1.3	/	/
O=C(Nc1ccc2c(c1)OCCO2)c1ccc(Cl)c(S(=O)(=O)N2CCOCC2)c1	-0.31	-10	-12	-0.024	0.46	-1.9
Cc1cccc(NC(=O)c2nc[nH]c2C(=O)N[C@@H](CC(C)C)C(=O)OC(C)(C)C)c1	2.7*	/	/	1.1	/	/
SMILES	hDAT+cocaine	PLK1 PBD inh	PLK1 kinase inh	Cav3 T inh	sdo1 growth	PTK2B oligo ant
Cc1ccc(S(=O)(=O)N(c2nc(NC(C)C)nc(NC(C)C)n2)n2cnnc2)cc1	/	/	/	/	1.1	0.66
Cc1ccc(S(=O)(=O)N2CCN(CC(=O)N/N=C/c3ccco3)CC2)cc1	/	/	/	/	0.12	/
O=C(CN(Cc1ccco1)C(=O)CNS(=O)(=O)c1ccc(Cl)cc1)NC1CCCCC1	-0.23	7	-4	-4.8*	-1.2	-1.1
COC(=O)c1ccccc1NC(=O)c1sc(=S)n(C)c1N	6*	9	-9	0.011	-1.7	-0.44
NS(=O)(=O)c1cccc(NC(=S)NC(=O)C23CC4CC(CC(C4)C2)C3)c1	/	/	/	/	0.43	/
CN(C)S(=O)(=O)Oc1ccsc1C(=O)Nc1ccccc1Cl	-2.3	-1	-7	/	-0.36	-1.9
CCOC(=O)c1ccc(-c2cc(C)no2)[nH]1	/	/	/	/	0.83	/
